The values that follow come from PubChem BioAssay AID624101 (Broad Institute, 2012).

SMILES strings stand for the structures. The whole screen tested about 70,000 compounds, of which about 120 (0.17%) were called active. For the sample, actives were picked, then their nearest neighbours and some compounds at random. Values without a mark were called inactive. Cut-off read from the data, not from the text of the source: active = inhibition above about 34%; inconclusive = no clear call, values can overlap the other calls; inactive = below about 11%.

The target of the assay is Isocitrate dehydrogenase [NADP] cytoplasmic (Homo sapiens) (UniProt O75874). In words: PubChem AID 624101.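 Note: 0% = DMSO and 100% = no enzyme.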 Particulars: IDH1 R132H reductase, diaphorase/resazurin fluorescence, 60 min; at 10 µM; active compounds read high.
Chain of Isocitrate dehydrogenase [NADP] cytoplasmic (Homo sapiens) (O75874 whole entry R132H): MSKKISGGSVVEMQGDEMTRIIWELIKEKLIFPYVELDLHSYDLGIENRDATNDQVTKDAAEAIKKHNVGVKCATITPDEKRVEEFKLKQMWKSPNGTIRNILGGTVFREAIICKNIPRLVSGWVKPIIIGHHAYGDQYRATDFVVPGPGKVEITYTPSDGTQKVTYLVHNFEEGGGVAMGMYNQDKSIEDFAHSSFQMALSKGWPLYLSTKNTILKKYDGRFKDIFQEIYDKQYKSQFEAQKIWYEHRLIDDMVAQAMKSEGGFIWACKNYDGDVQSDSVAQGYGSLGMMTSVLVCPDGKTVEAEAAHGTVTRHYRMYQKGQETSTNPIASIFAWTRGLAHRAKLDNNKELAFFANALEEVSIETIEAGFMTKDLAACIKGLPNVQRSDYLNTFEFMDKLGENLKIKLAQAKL
For `CO[C@@H]1CN(C)C(=O)c2cc(NC(=O)c3ccccc3F)ccc2OC[C@H](C)NC[C@@H]1C`, the inhibition is 0.217%.
In the case of `C[C@H](NC(=O)C[C@@H]1CC[C@@H](NC(=O)Cc2ccccn2)[C@@H](CO)O1)c1ccccc1` it was 0.0085%; in that of `CO[C@@H](CN(C)C(=O)c1cnccn1)[C@@H](C)CN([C@@H](C)CO)S(=O)(=O)c1ccc(Cl)cc1`, 0.106%.
Then `COc1ccc(-c2cn(CC[C@H]3CC[C@@H](N)[C@H](CO)O3)nn2)cc1`, with 0.0195%.
Take `COc1ccccc1-c1cnc2c(c1)C(=O)N([C@@H](C)CO)C[C@H](C)[C@@H](CN(C)C(C)=O)O2`: the inhibition is -1.01%.
For the molecule `CS(=O)(=O)Nc1ccc2c(c1)[C@H]1C[C@H](CC(=O)NC3CCCC3)O[C@@H](CO)[C@H]1O2`, the inhibition is -0.18%.
In the case of `CO[C@H]1CN(C)C(=O)c2ccc(NC(=O)c3nc4ccccc4s3)cc2OC[C@@H](C)N(Cc2cncnc2)C[C@H]1C`, the inhibition was -1.03%.
As to `C[C@@H]1CN([C@@H](C)CO)S(=O)(=O)c2ccc(C#CCC3CCCC3)cc2O[C@@H]1CN(C)C`, the inhibition is -1.79%.
With `CO[C@H]1CN(C)C(=O)c2ccc(NC(=O)C3CC3)cc2OC[C@@H](C)N(C(=O)c2ccccn2)C[C@@H]1C`, the inhibition was 0.315%.
As for `CO[C@H]1CN(C)C(=O)c2cc(NS(C)(=O)=O)ccc2OC[C@H](C)N(C(=O)C2CCCC2)C[C@H]1C`, the inhibition was 0.272%.
On to `CCC(=O)Nc1ccc2c(c1)C(=O)N(C)C[C@H](OC)[C@H](C)CN(C(=O)c1ccccc1F)[C@@H](C)CO2`, for which the inhibition is -0.083%.
In the case of `O=C(C[C@H]1C=C[C@@H](NC(=O)Nc2cc(F)ccc2F)[C@@H](CO)O1)NCc1ccc2c(c1)OCO2` it was -0.0695%; in that of `O=C(N[C@@H]1CC[C@@H](CCn2cc(-c3ccccn3)nn2)O[C@@H]1CO)c1ccccc1`, 0.105%.
`Cc1cccc(S(=O)(=O)N[C@H]2CC[C@@H](CCNS(=O)(=O)c3ccccc3F)O[C@H]2CO)c1`: the inhibition is 0.059%.
As to `Cc1ccc(S(=O)(=O)NCC[C@@H]2CC[C@H](NC(=O)CC3CC3)[C@H](CO)O2)cc1`, the inhibition is -0.044%.
In the case of `O=C(C[C@H]1CC[C@@H](NC(=O)Nc2ccc(F)cc2)[C@@H](CO)O1)NCCN1CCCC1`, the inhibition was -0.0445%.
Then `CO[C@@H]1CN(C)C(=O)c2cc(NC(=O)C3CC3)ccc2OC[C@@H](C)N(C(=O)c2ccncc2)C[C@H]1C`, with 0.284%.
With `O=C(NCC[C@H]1CC[C@@H](NC(=O)c2cnccn2)[C@H](CO)O1)Nc1ccc(Cl)cc1`, the inhibition is -0.362%.
Then `CO[C@@H]1CN(C)C(=O)c2ccc(NC(=O)C3CCCC3)cc2OC[C@H](C)NC[C@@H]1C`, with -0.326%; and `CN(C)C(=O)C[C@@H]1C=C[C@H](NC(=O)Nc2cccc(F)c2)[C@H](CO)O1`, with 0.0155%; and `C[C@@H]1CN([C@@H](C)CO)C(=O)Cc2cc(NC(=O)CCCCCC(=O)Nc3ccccc3N)ccc2O[C@H]1CN(C)C(=O)Nc1ccc(C(F)(F)F)cc1`, with 0.304%.
With `O=C(Cc1ccncc1)NCC[C@H]1CC[C@@H](NC(=O)Nc2ccc(Cl)cc2)[C@@H](CO)O1`, the inhibition was 0.092%.
Consider `CO[C@H]1CC[C@@H]2CCOc3c(C#N)cccc3C(=O)N(C)CCCC(=O)N(C)C[C@@H]1O2`, for which the inhibition was -0.199%.
In the case of `Cc1noc(C)c1S(=O)(=O)Nc1ccc2c(c1)C(=O)N([C@H](C)CO)C[C@H](C)[C@H](CN(C)S(C)(=O)=O)OCCCC[C@H](C)O2` it was 2.45%; in that of `C[C@H](O)C#Cc1ccc2c(c1)O[C@H](CN(C)Cc1ccccn1)[C@H](C)CN([C@H](C)CO)S2(=O)=O`, 1.79%; in that of `CC(C)NC(=O)N[C@H]1CC[C@@H](CC(=O)NCc2ccc(Oc3ccccc3)cc2)O[C@@H]1CO`, -0.181%.
Then `CO[C@@H]1CN(C)C(=O)c2ccc(NS(C)(=O)=O)cc2OC[C@H](C)NC[C@H]1C`, with 0.02%; and `O=S(=O)(N[C@@H]1CC[C@H](CCn2cc(C3(O)CCCC3)nn2)O[C@@H]1CO)c1ccc(Cl)cc1`, with 0.461%.
For `CO[C@@H]1CN(C)C(=O)c2ccc(NS(=O)(=O)c3cccc(Cl)c3)cc2OC[C@H](C)NC[C@H]1C`, the inhibition was -0.827%.
As to `CC(=O)N(C)C[C@H]1Oc2cc(-c3ccc(C)cc3)ccc2S(=O)(=O)N([C@@H](C)CO)C[C@@H]1C`, the inhibition is 5.52%.
With `CN1CCN(C(=O)C[C@H]2C[C@H]3c4cc(NC(=O)Nc5ccccc5F)ccc4O[C@H]3[C@H](CO)O2)CC1`, the inhibition is -0.523%.
As to `CO[C@H]1CN(C)C(=O)c2cc(NC(C)=O)ccc2OC[C@H](C)N(C(=O)C2CC2)C[C@H]1C`, the inhibition was -0.354%.
On to `CO[C@@H]1CN(C)C(=O)c2ccc(NS(=O)(=O)c3ccc(Cl)cc3)cc2OC[C@H](C)N(C(=O)NC(C)C)C[C@H]1C`, for which the inhibition is 0.21%.
Then `CO[C@H]1CN(C)C(=O)c2ccc(NS(=O)(=O)c3ccccc3C)cc2OC[C@H](C)NC[C@H]1C`, with -0.186%; and `COCc1cn(CC[C@H]2CC[C@H](NC(=O)c3ccncc3)[C@H](CO)O2)nn1`, with 0.111%.
